Screening results: PubChem BioAssay, National Center for Advancing Translational Sciences (NCATS)
AMA1-RON2 inh – qHTS for Inhibitors of AMA1-RON; Towards Development of Antimalarial Drug Lead: Primary Screen; AlphaScreen AMA1-biotinylated RON2 peptide binding; Potency, µM (series often up to 58.2 µM), usual class: inhibitors; 360,000 compounds, 0.2% hits; AID 720542, 2013; also: nearly all actives have a fitted effect of over 45% in size
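AMA1 (3D7) with his tag at 25 nM final met compounds first, then biotinylated RON2 peptide at 25 nM; detection used donor plus acceptor beads, 10 µg/mL apiece, read by AlphaScreen after 30 min at room temperature.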
Pf growth 48h – Primary qHTS for delayed death inhibitors of the malarial parasite plastid, 48 hour incubation. P. falciparum luciferase growth in erythrocytes, 48 h. Potency, µM (top dose mostly 28.7 µM), usual class: inhibitors. 310,000 compounds, 5.9% hits
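Erythrocytes infected with P. falciparum carrying an integrated firefly luciferase reporter (2% hematocrit, 0.1% parasitemia final) were exposed to compounds in RPMI 1640 with 0.5% Albumax at 37 C, 5% CO2. Growth inhibition was scored as reduced luminescence.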
SARS PLP yeast – qHTS of Yeast-based Assay for SARS-CoV PLP. S. cerevisiae expressing SARS-CoV PLpro, growth rescue. Potency, µM (series often up to 32.9 µM), most hits filed as activators. 330,000 compounds, 0.19% hits; calls by dose curve; also: nearly all actives have a fitted effect of over 55% in size
Cycloheximide cs – Cycloheximide Counterscreen for Small Molecule Inhibitors of Shiga Toxin. cell reporter, cycloheximide protein synthesis inhibition counterscreen. 300,000 compounds, 12% hits. max response, %; in the data active = max response mostly above about 13%, no sharp cut-off; inactive = mostly below about 14%; also: read at 38.3 µM for the half of the compounds with a filed dose
Pf growth 96h – Primary qHTS for delayed death inhibitors of the malarial parasite plastid, 96 hour incubation | Potency, µM (top dose mostly 28.7 µM), hits mostly inhibitors | P. falciparum luciferase reporter growth, 96 h | 320,000 compounds, 6.9% hits
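96 h incubation, 37 C, 5% CO2, of luciferase-reporter P. falciparum-infected RBCs (2% hematocrit, 0.05% parasitemia final) with test compounds; endpoint luminescence.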
Shiga toxin inh – A qHTS for Small Molecule Inhibitors of Shiga Toxin; 290,000 compounds, 9.2% hits; Vero cells, Shiga toxin protein synthesis inhibition reporter; inhibition, % at 38.7 µM; in the data active = inhibition mostly above about 28%, no sharp cut-off; inactive = mostly below about 43%
Hits are given with their value; – = inactive; ? = inconclusive; · = no result given; [ ] = dose if it differs, or a comment. An excerpt weighted towards active compounds, which were near 19% of everything screened. Unless noted, calls follow the shape of the dose curve; as a rule, active = well fitted curve in the direction sought with a large enough effect; inconclusive = small, poorly fitted or top-dose-only effect, or another doubt; inactive = no such curve, though single readings can be large; an effect the other way counts as inactive or inconclusive.

SMILES	AMA1-RON2 inh	Pf growth 48h	SARS PLP yeast	Cycloheximide cs	Pf growth 96h	Shiga toxin inh
CC(C)(C)NC(=O)CSc1nnc(-c2ccncc2)n1Cc1ccccc1	–	–	–	–	–	–
COc1ccc(C(=O)OCC(=O)c2ccc(C3CCCCC3)cc2)cc1	–	–	–	13	–	–
Fc1ccccc1CNC(=S)Nc1cccc(C(F)(F)F)c1	–	?	–	–	–	–
O=C(CSc1n[nH]c(-c2ccc(S(=O)(=O)N3CCCCC3)cc2)n1)Nc1nccs1	–	?	–	–	–	–
Cc1ccc(CONC(=O)c2cccc(C)c2)cc1	–	–	–	·	–	·
Brc1ccc(C2Nc3cccc4cccc(c34)N2)s1	–	?	–	–	–	–
Cc1ccc(NC(=O)c2ccc(OC(=O)CCN3C(=O)c4ccccc4C3=O)cc2)cc1	–	–	–	37	·	72
Cc1ccsc1/C=C1\CCc2ccccc2C1=O	–	·	–	41	10µM	–
CC(C)c1ccc(NC(=O)COc2ccc(F)cc2C(=O)c2cnn(-c3ccccc3)c2)cc1	–[2.32 µM]	–	–	73	?	120
COc1ccc(C)cc1NC(C)C(=O)NC(=O)NC1CCCCC1 (centres undefined)	?	13µM	–	·	?	·
O=C(CN1CCCCCC1)N/N=C/c1ccc2ccccc2c1	–	–	–	43.3	?	74.4
CCN(CC(=O)Nc1ccc([N+](=O)[O-])cc1OC)c1ccccc1	–	?	–	–	9.3µM	–
CCOC(=O)CSc1nc(C)c2cccc(C)c2n1	–	–	–	–	–	–
O=C(N/N=C/C=C/c1ccccc1[N+](=O)[O-])c1cccs1	–	–	–	29.6	?	–
Cc1nc(N2CCCCCC2)c2ccccc2n1	–	–	?	–	?	·
COc1cc([N+](=O)[O-])ccc1NC(=O)CN(C)C	–	–	–	–	–	–
CCC(C(=O)OC)n1cnc2c(nnn2-c2ccc(F)cc2)c1=O (centres undefined)	–	–	–	9.1	–	–
COc1ccccc1/C=C/C(=O)Nc1cccnc1	–	–	–	37.3	?	156.4
CC(=O)N1CCN(C2=Nc3cccc4cccc2c34)CC1	–	·	–	–	·	–
N#CCC(=O)Nc1ccc(C(=O)NCc2ccccn2)cc1	–	–	–	–	–	–
Cc1nn(C)c(C(=O)N/N=C/c2cccc(Oc3ccccc3)c2)c1Br	–	–	–	–	–	–
COc1cc(/C=N\NC(=O)c2cccc(Cl)c2)ccc1Oc1ccc([N+](=O)[O-])cn1	–	?	–	17	–	54
Nc1c(Br)cc(Br)c2cccnc12	·	·	·	–	·	–
CCN1CCN(CCCNC(=O)C2CCCN(c3nc4c(C)cc(C)cc4s3)C2)CC1 (centres undefined)	–	?	–	13	?	42
CC(CN1CCCC1)OC(=O)c1ccc(Br)cc1 (centres undefined)	–	–[0.00184 µM]	–	–	–	–
SMILES	AMA1-RON2 inh	Pf growth 48h	SARS PLP yeast	Cycloheximide cs	Pf growth 96h	Shiga toxin inh
C=C(C)CSc1nnc([C@@H](NC(=O)OC(C)(C)C)C(C)CC)o1 (some centres undefined)	–	?	–	–	?	–
CC(C)c1nc(SCC(=O)Nc2nccs2)c2ccccc2n1	–	–	–	–	?	–
CC1CN(C(=O)C(c2ccccc2)c2ccccc2)CC(C)O1 (centres undefined)	–	·	–	–	?	–
COc1cc([N+](=O)[O-])ccc1NC(=O)CCS(=O)(=O)c1ccc2c(c1)n(C)c(=O)c(=O)n2C	–	–	–	–	?	–
COc1ccccc1C(=O)NCCN1CCN(C(=O)c2ccccc2OC)CC1	–	–	–	–	–	–
O=C(/C=C/c1ccc(Cl)cc1Cl)Nc1ccncc1	–	–	–	50.3	–	95.8
S=C(c1ccc(-c2cccc(Cl)c2)o1)N1CCCCC1	?	–	–	49	–	55
O=C(CN(c1ccccc1F)S(=O)(=O)c1ccccc1)Nc1ccc2c(c1)OCCO2	–	–	–	48	4.1µM	120
C/C(=N\NC(=S)NCc1ccccc1)c1cccs1	–	–	–	34.5	?	134.9
O=C(NC1CCCCC1)C(c1cccc2ccccc12)n1c(=O)c(-c2ccco2)nc2ccccc21 (centres undefined)	–	·	·	·	·	·
CSCC[C@H](NC(=O)Nc1ccc(S(N)(=O)=O)cc1)C(=O)O	–	–	–	–	–	–
Cn1c(NC(=O)C[n+]2cc(-c3ccc(Cl)c(Cl)c3)n3c2CCC3)cc(=O)n(C)c1=O	–[2.32 µM]	1.3µM	–	–	0.83µM	–
Cc1cc2cc(C(c3nnnn3C3CCCC3)N(Cc3cccnc3)Cc3ccco3)c(=O)[nH]c2cc1C (centres undefined)	–	·	–	–	2.3µM	–
CC(C)(C)NC(=S)NCCc1ccccc1	–	–	–	30.5	–	74.8
COc1ccc(-c2csc(N3CCN(c4cc5c(cc4Cl)nc(-c4ccncc4)n5CCOCCO)CC3)n2)cc1	–	?	–	–	3.7µM	–
O=C(NNC(=O)C1CC1)c1ccccc1[N+](=O)[O-]	–	–	–	–	–	–
CN(Cc1nc(Cc2cccc(F)c2)no1)CC1CCOCC1	–	–	–	–	15µM	–
COC(=O)c1ccccc1-c1c2ccc(=N)cc-2oc2cc(N)ccc12	–	1.31µM	–	·	0.329µM	·
CNc1ccc2c3c(cccc13)C(=O)N(C)C2=O	–	–[0.00184 µM]	–	–	–	–
COC(=O)COn1c(-n2nc(C)cc2C)nc2ccccc2c1=O	–	9.28µM	–	–	·	–
O/N=C/c1cn(-c2ccccc2)nn1	–	–	–	27	–	–
COC(=O)C(Cc1ccc(OC(=O)c2ccc(C)cc2)cc1)N1Cc2ccccc2C1=O (centres undefined)	–	–	–	57	–	89
CN1C(=O)/C(=C\c2ccccc2F)Sc2ccc(C(=O)NC3CCN(Cc4ccccc4)CC3)cc21	–	1.7µM	–	–	?	–
COc1ccc(-c2nc3ccc(C)cn3c2Cc2ccsc2)cc1OC	–	·	·	·	·	·
COc1ccccc1N(C)S(=O)(=O)c1ccc(C(=O)N2CCCc3ccccc32)cc1	–	13µM	–	–	?	–
Cc1ccc(NC(=O)C2CCCN(C3=NS(=O)(=O)c4ccccc43)C2)c(O)c1 (centres undefined)	–	12µM	–	·	15µM	·
